Molecules are shown by their SMILES. Compounds without any hit were thinned out: in the full panel of roughly 79,000, 15% have a hit. Activity calls are given as the source filed them. No stated cut-off is given here; in the data, active means growth inhibition above about 70%; inactive means the rest.

This experiment can be described thus: NCI Yeast Anticancer Drug Screen. Data for the wt1 strain (AID 149).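 Further: 0% = growth of vehicle-treated wt1 cultures.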 The settings on record: S. cerevisiae wt1 strain (SPY 50644) growth inhibition; at 100.0 µM; hits give high values. In outline: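 Measured: growth of wt1 yeast under compound versus vehicle treatment, reported as inhibition.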
As to `CCCc1cc(C(=O)OCC)cc(CCC)c1O`, the growth inhibition is 93% (active).
For `CC(C)[N+]([O-])(CCCNc1c2ccccc2nc2cccc([N+](=O)[O-])c12)C(C)C` the value was 94% (active); for `COc1cc2c3c(cccc3c1)C(=O)N(CCN(C)C)C2=O`, 2% (inactive); for `NC(=O)NN=C(CS)CS`, 33% (inactive).
With `Cc1ccc(NC(=O)/C(Cl)=C(\Cl)C(=O)O)cc1C`, the growth inhibition was 98% (active).
For `CCN(CC)CC[n+]1ccc2c(C)c3[nH]c4ccc(O)cc4c3c(C)c2c1` the value was 8% (inactive).
For `CC(CC(C)(C)[N+](C)(C)C)[N+](C)(C)C` (centres undefined) the value was 0% (inactive).
With `COc1ccc(OC)c2cc3ccccc3cc12` the figure was -4% (inactive); with `Nc1ncncc1C(C1=C(O)COC1=O)C1=C(O)COC1=O`, 1% (inactive); with `CSC1=NNC(SC)=NN1`, 99% (active).
`Cc1c(Cl)ccc2c1S(=O)(=O)c1cccc(Cl)c1-2`: the growth inhibition is -1% (inactive).
Take `[O-][n+]1c2ccc(O)cc2nc2ccc(Cl)cc21`: the growth inhibition was 53% (inactive).
With `COc1ccc2ccc3ccccc3c2c1C=O` the figure was 93% (active); with `Nc1ccc2c(c1)C(=O)c1cccc(N)c1C2=O`, 61% (inactive); with `O=C(c1ccc(Cl)cc1Cl)C(Cl)Cl`, 98% (active).
In the case of `COc1cc(C(=O)/C=C/c2ccccc2O)ccc1O`, the growth inhibition was 98% (active).
For `O=Cc1cccc2ccc3ccccc3c12` the value was 52% (inactive); for `O=C(Nc1ccc(Cl)cc1)OCC#CCCl`, 9% (inactive).
For `Cn1ccnc1Oc1ccc(Cl)cc1` the value was 97% (active).
Take `c1ccc2c(c1)C(=NCCCN1CCCCCC1)c1cccn1-2`: the growth inhibition was 93% (active).
For `C/C(=N\O)C1CC2C=C(C#N)C1N(Cc1ccccc1)C2` (centres undefined) the value was -1% (inactive); for `O=[N+]([O-])C(=C(Sc1ccccc1)Sc1ccccc1)C(Cl)=C(Cl)Cl`, 41% (inactive); for `CCCCCCCCCC/C=C\C(=O)O`, 97% (active).
For `COc1ccc(N=C2C(=O)Nc3ccc(Br)cc32)cc1` the value was 15% (inactive); for `COc1ccccc1C(=O)OCC1CCCN2CCCCC12` (centres undefined), 98% (active); for `CC(C)(Br)C(=O)/C=C/c1ccc(Cl)c(Cl)c1`, 1% (inactive).
With `Nc1ccccc1CC(O)C(=O)O` (centres undefined) the figure was 90% (active); with `CC(=O)N/N=C/C(C)(C)C(C)(C)/C=N/NC(C)=O`, 42% (inactive); with `CN(C)c1nc2sc3c(c2c(=O)o1)CCCC3`, 32% (inactive).
As for `CC(C)OC(=O)Oc1ccccc1OC(=O)OC(C)C`, the growth inhibition was -2% (inactive).
With `Cc1ccc(N)c(S)c1` the figure was 99% (active).
Turning to `O=C(O)c1ccccc1NC(=S)c1ccccc1`, the growth inhibition was 26% (inactive).
For `COC(=O)c1ccc(NCC2=CC(=O)C=CC2=O)cc1O` the value was 93% (active).
For the compound `NC(N)=N/N=C\c1c2ccccc2cc2ccccc12`, the growth inhibition is 95% (active).
As to `COC(=O)CSSCc1ccc([N+](=O)[O-])cc1`, the growth inhibition was 83% (active).
In the case of `CCS(=O)(=O)c1ccc(/C=C/C=N/NC(=S)NCC(C)C)cc1`, the growth inhibition was 4% (inactive).
For `N#CC(C(=O)Nc1ccccc1)C1=C(Cl)C(=O)c2ccccc2C1=O` (centres undefined) the value was 96% (active).
With `C[C@H](CCC(=O)NN)[C@H]1CC[C@H]2[C@@H]3CC[C@@H]4C[C@H](O)CC[C@]4(C)[C@H]3CC[C@]12C` the figure was 3% (inactive).
With `CC[n+]1ccc2c(C)c3[nH]c4ccc(O)cc4c3c(C)c2c1` the figure was 14% (inactive).

Source of the values: PubChem BioAssay (NCI).
